Values joined by “and” are separate entries in the source; they are usually repeats but may differ in a detail not shown here. Equal entries are not always repeated. About 2,500 (0.83%) of roughly 300,000 compounds were called active.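 The calls were made as follows: active = inhibition above the mean of all tested compounds plus 3 SD, set per screening campaign (cut at about 24% in these data); inactive = the rest.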 Only a selection was taken, and actives are over-represented in it overall.
test system: tRNA 2'-phosphotransferase TPT1 (Candida albicans SC5314); experiment: tRNA 2'-phosphotransferase blockers, C. albicans – biochemical, fluorescence polarization, primary screen (AID 1962); conditions: recombinant caTPT1, FP RNA substrate dephosphorylation; at 5 µM; stronger effect = higher value;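 also: plate controls were DMSO alone for no effect and ferristatin control at 100 nM for full effect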

Row | Structure (SMILES) | inhibition
1 | O=C(CN1CCCC1=O)NCCc1ccccc1 | -1.43% (inactive)
2 | O=C1CC(=O)N(Cc2ccccc2)C(=O)N1CCCCCCN1C(=O)CC(=O)N(Cc2ccccc2)C1=O | 71.4% (active)
3 | COc1ccc2c(c1)[C@]13CCCCC1C(C2)N(C)CC3 (stereo not given in full) | -1.13% (inactive)
4 | CCCCC(=O)N/N=C/c1c(O)n(CC)c(=S)n(CC)c1=O | 156% (active)
5 | O=C1NC(=O)N(Cc2ccco2)C(=O)/C1=C\c1cccn1CCOc1ccccc1 | 37.9% (active)
6 | CCCCC(=O)N/N=C/c1c(O)n(CCC2=CCCCC2)c(=O)[nH]c1=O | 0.99% (inactive)
7 | O=C(N/N=C/c1c(O)n(Cc2ccccc2)c(=O)[nH]c1=O)c1ccccc1 | 2.3% (inactive)
8 | COc1cccc(N2C(=O)NC(=O)/C(=C\c3cn(C)c4ccccc34)C2=O)c1 | -73.3% (inactive)
9 | CNC(=O)Nc1ccc(C(O)(C(=O)OC)C(F)(F)F)cc1 (stereo not given) | 0.47% (inactive)
10 | COC(=O)COc1cc(C)cc2oc(=O)c3c(c12)CCCC3 | -2.95% (inactive)
11 | COc1ccc(CN2C(=O)NC(=O)/C(=C\c3ccc(OC)c(OC)c3OC)C2=O)cc1 | 10.5% (inactive)
12 | CN(c1ccccc1)c1ccc([N+](=O)[O-])c2nonc12 | 14.5% (inactive)
13 | CC(C)(C)c1ccc(CN2C(=O)CN=C(c3ccccc3)c3ccccc32)cc1 | 2.92% (inactive)
14 | O=C1NC(=O)N(CCc2ccc(F)cc2)C(=O)/C1=C/C=C/c1ccccc1 | 13.3% (inactive)
15 | O=C1N=c2ccccc2=C/C1=C\c1c(O)[nH]c(=S)[nH]c1=O | -1.76% (inactive)
16 | O=C(O)COc1ccccc1/C=C1\C(=O)NC(=O)N(CCC2=CCCCC2)C1=O | 7.72% (inactive)
17 | CCOC(=O)C(O)(c1ccc(N=Cc2ccccc2O)c(C)c1)C(F)(F)F (stereo not given) | 9.39% (inactive)
18 | CCOc1ccc(-c2cc(C)[n+](CCN(CC)CC)c(-c3ccc(OCC)cc3)c2)cc1 | -0.45% (inactive)
19 | COc1ccccc1N=Nc1c(O)[nH]c(=S)[nH]c1=O | 49.2% (active)
20 | COc1ccc(C2N3CC(C)(C)CN23)cc1 (stereo not given) | 0.1% (inactive)
21 | CC(C)Nc1nc(Cl)nc(NC(C)C)n1 | -2.15% (inactive)
22 | CCC1(C)CC(CCNCc2ccc(N(C)C)cc2)(c2ccc(F)cc2)CCO1 (stereo not given) | 1.22% (inactive)
23 | CCOCCc1c(O)[nH]c(=S)[nH]c1=O | -3.07% (inactive)

Row | Structure (SMILES) | inhibition
24 | O=C(COc1ccc2ccccc2c1)N1CCN(Cc2ccncc2)CC1 | -1.1% (inactive)
25 | O=C(CCCn1c(=O)[nH]c2cc(Cl)ccc2c1=O)N1CCC2(CC1)OCCO2 | 5.94% (inactive)
26 | CCN1C(=O)C(=Cc2c(C)n(CC(=O)NCC3CCCO3)c3ccccc23)C(=O)N(CC)C1=S (stereo not given) | 24.2% (active)
27 | CCOC(=O)c1c(C)c(C(=O)N2CCC3(CC2)OCCO3)c(C)n1CC | 1.34% (inactive)
28 | CCCCC(=O)N/N=C/c1c(O)n(-c2ccccc2)c(=O)[nH]c1=O | -0.86% (inactive)
29 | COc1cccc(C(=O)N2C[C@H]3C[C@@H](C2)c2cccc(=O)n2C3)c1 | -1.64% (inactive)
30 | CC(C)n1c(=O)c(C=Nc2ccc(Br)cc2)c(O)n(Cc2ccco2)c1=O | 27.9% (active)
31 | Cc1ccc(N2C(=O)NC(=O)C(CCc3ccncc3)(Cc3cccc(Cl)c3Cl)C2=O)cc1 (stereo not given) | 3.87% (inactive)
32 | Fc1ccc(C2N3CCCN23)cc1 (stereo not given) | -5.01% (inactive)
33 | COc1cc2nc(N3CCN(C(=O)[C@@H]4CCCO4)CC3)nc(N)c2cc1OC | -1.38% (inactive)
34 | CCC(=NCc1ccco1)c1c(O)n(Cc2ccccc2)c(=O)[nH]c1=O | 3.72% (inactive)
35 | Cc1cc(/C=C2/C(=O)NC(=O)N(Cc3ccco3)C2=O)c(C)n1-c1ccc(C(=O)O)cc1 | 22.2% (inactive)
36 | CN(C)CCCN=Cc1c(O)n(Cc2ccco2)c(=O)[nH]c1=O | 1.6% (inactive)
37 | O=c1[nH]c(=O)n(-c2ccccc2)c(O)c1C=NC12CN3CN(CN(C3)C1)C2 | -4.46% (inactive)
38 | Cc1ccc(-n2c(-c3ccc([N+](=O)[O-])cc3)nc3ccccc3c2=O)cc1 | -3% (inactive)
39 | CN(C)C(=O)Oc1cc(OC(=O)N(C)C)cc(C(O)CNC(C)(C)C)c1 (stereo not given) | -1.53% (inactive) and -2.15% (inactive)
40 | Cn1c(O)c(C=Nc2ccc3c(c2)CCC3)c(=O)n(C)c1=O | -3.76% (inactive)
41 | CC1CCCCN1Cc1cccnc1 (stereo not given) | -4.61% (inactive)
42 | O=C(C1CC(=O)N(C2CCCC2)C1)N1CCC2(CC1)OCCO2 (stereo not given) | -0.68% (inactive)
43 | O=C1NC(=O)N(Cc2ccco2)C(=O)/C1=C\c1ccc(-c2ccc(F)cc2)o1 | 27.9% (active)
44 | CC/C(=N\NC(=O)c1ccccc1O)c1c(O)n(Cc2ccccc2)c(=O)[nH]c1=O | 46.6% (active)
45 | COc1ccc(N2C(=O)/C(=C/c3ccco3)C(=O)NC2=S)cc1 | 36.7% (active)
